Assay results reported in PubChem BioAssay.
Values without a mark were called inactive. How the calls were made is not given here.

target: Pantothenate synthetase (Mycobacterium tuberculosis (strain ATCC 25618 / H37Rv)) (UniProt P9WIL5); assay: Recombinant Mtb pantothenate synthetase (PanC) inhibitors, coupled enzyme, confirmatory (AID 375); conditions: coupled enzyme assay; at 10 µM, active compounds read high;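 further: 0% = full reaction with vehicle and 100% = no enzyme background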
Sequence (P9WIL5 whole entry, looked up): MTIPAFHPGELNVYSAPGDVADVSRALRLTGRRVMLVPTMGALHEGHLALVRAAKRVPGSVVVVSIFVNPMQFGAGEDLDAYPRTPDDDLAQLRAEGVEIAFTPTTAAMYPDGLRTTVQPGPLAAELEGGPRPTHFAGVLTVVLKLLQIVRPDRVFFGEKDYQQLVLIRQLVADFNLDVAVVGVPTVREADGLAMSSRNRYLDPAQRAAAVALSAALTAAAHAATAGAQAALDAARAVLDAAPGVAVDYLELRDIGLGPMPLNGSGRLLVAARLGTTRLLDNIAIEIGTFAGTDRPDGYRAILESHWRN

| Structure (SMILES) | inhibition [%] |
| --- | --- |
| Cc1[nH]c(=O)[nH]c(=O)c1S(=O)(=O)Nc1ccc(Oc2ccccc2)cc1 | 6 |
| O=S(=O)(NCC(c1cccnc1)N1CCN(c2ccccc2)CC1)c1cc(F)ccc1F (stereo not drawn) | 0 |
| O=C1CC(N2CCN(C3CCc4ccccc4C3)CC2)C(=O)N1c1ccccc1 (stereo not drawn) | 0 |
| C=C(C)COc1ccc(-c2nc(N)ncc2-c2ccc(OC)cc2)c(O)c1 | 2 |
| COc1ccc(N(C)C(=O)CCS(=O)(=O)c2cccc3nonc23)cc1 | 1 |
| Cc1ccc2nc3c(cc(C(=O)NCC4CCCO4)n3C)c(=O)n2c1 (stereo not drawn) | 0 |
| c1ccc(OCc2nc(-c3ccccc3)no2)cc1 | 0 |
| Cc1cccc(-c2cc3nc(C)cc(NCCCN(C)C)n3n2)c1 | 0 |
| COc1ccc(Cc2nc(-c3ccc(Br)cc3)no2)cc1 | 7 |
| CC(=O)Oc1ccc(-c2ccc(C(=O)O)cc2)cc1 | 4 |
| COc1ccc(CC(=O)Nc2c3c(nn2-c2cccc(Cl)c2)CS(=O)(=O)C3)cc1 | 0 |
| CCCOc1cccc(NC(=O)c2c(-c3ccccc3)noc2C)c1 | 0 |
| C=C(C)COc1ccc(-c2nc(N)ncc2Oc2ccccc2OCC)c(O)c1 | 1 |
| COc1cccc2cc(C(=O)N3CCN(c4ccc(C)cc4C)CC3)c(=O)oc12 | 0 |
| O=C(O)CCCCCCC1C(=O)NC(=O)N1CCC(O)C1CCCCC1 (stereo not drawn) | 0 |
| Cc1cc(NC(=O)CS(=O)(=O)c2cn(Cc3ccccc3Cl)c3ccccc23)no1 | 9 |
| CCCOc1cc(C)c(S(=O)(=O)N2CCN(C)CC2)cc1C | 4 |
| CCOC(=O)N1CCC(N2C(=O)c3ccccc3C2Nc2ccc3c(C)cc(=O)oc3c2)CC1 (stereo not drawn) | 4 |
| Cc1cccc(N2CCN(C(=O)Cn3nc(Cc4ccncc4)c4ccccc4c3=O)CC2)c1C | 4 |
| CC(=O)Nc1ccccc1-c1nc2ccc(C(=O)N3CCN(c4ccccc4)CC3)cc2[nH]c1=O | 7 |
| COc1ccc(N2CCN(Cc3nc4ccccc4c(=O)[nH]3)CC2)cc1 | 0 |
| O=C(CN1CCN(c2nc(-c3ccccc3)cs2)CC1)Nc1ccc2c(c1)OCO2 | 4 |
| CCC(=O)Nc1c2c(nn1-c1ccccc1C)CSC2 | 6 |
